FBW7 act: FBW7 E3 ligase activators, primary screen, biochemical, AlphaScreen, human | F-box/WD repeat-containing protein 7 (Homo sapiens), Q969H0 | AlphaScreen FBW7–phospho-cyclin E peptide binding, activator screen | normalized activity (activation), % at 26.1 µM | 650,000 tested, 0.13% active | AID 1259310, 2017; in the data active = normalized activity above about 1.9%;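 also: purified mutant Fbw7 with reduced substrate affinity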
GPR151 activ: activators of human GPR151, primary screen, cell-based, PathHunter beta-arrestin, luminescence; PathHunter beta-arrestin GPR151 cells; activation, % at 11.2 µM; 650,000 tested, 1% active; G-protein coupled receptor 151 (Homo sapiens), Q8TDV0; in the data active = activation above about 4.9%;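 also: 0% = median of compound wells and 100% = cells with positive control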
Target sequence (Q8TDV0 whole entry, looked up): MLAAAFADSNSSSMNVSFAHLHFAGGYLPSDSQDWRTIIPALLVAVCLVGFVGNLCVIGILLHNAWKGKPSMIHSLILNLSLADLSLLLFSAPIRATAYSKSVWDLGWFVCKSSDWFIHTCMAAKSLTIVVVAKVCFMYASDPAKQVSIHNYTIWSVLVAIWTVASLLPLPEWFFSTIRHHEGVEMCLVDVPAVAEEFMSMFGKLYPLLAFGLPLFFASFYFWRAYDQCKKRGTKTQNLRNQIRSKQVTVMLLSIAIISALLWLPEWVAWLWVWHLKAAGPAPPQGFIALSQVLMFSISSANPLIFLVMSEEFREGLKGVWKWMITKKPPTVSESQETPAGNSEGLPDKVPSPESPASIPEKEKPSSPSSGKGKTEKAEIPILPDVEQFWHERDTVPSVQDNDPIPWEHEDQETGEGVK
MITF inh: MITF inhibitors, primary screen, biochemical, AlphaScreen, human | Microphthalmia-associated transcription factor (Homo sapiens), O75030 | AlphaScreen MITF homodimerization, bead proximity signal | inhibition, % at 2.6 µM | 650,000 tested, 0.91% active; in the data active = inhibition above about 50%;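 also: 0% = vehicle wells with protein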
TEAD-YAP inh: TEAD-YAP interaction inhibition, primary screen, TEAD-YAP interaction inhibitor project, luminescence, HEK-TIYL cells; TEAD-Gal4/YAP UAS-luciferase luminescence; inhibition, % at 9.12 µM; 640,000 tested, 1.4% active; AID 1259422, 2018; in the data active = inhibition above about 32%;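 also: 0% = median of test compound wells and 100% = reference inhibitor wells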
Starred values were filed as active, the others as inactive. Hits are enriched below; roughly 3.5% of the tested compounds scored in any of these assays.

SMILES	FBW7 act	GPR151 activ	MITF inh	TEAD-YAP inh
COc1ccc(CNc2nccn3c(-c4ccc(F)c(Cl)c4)cnc23)cc1	1	1	21	8
Cn1c(Nc2nc(Nc3ccc(N4CCOCC4)cc3)c3ncn(-c4ccsc4)c3n2)nc2ccccc21	0	0	9	35*
COCc1nc(Cn2cnc3cc(C)c(C)cc32)no1	0	0	-2	-3
C/C(=N\NC(=O)c1n[nH]c2c1CCC2)C1CC1	0	1	8	52*
Nc1nc(Nc2ccc(Cl)cc2)nc2ccccc12	0	-7	10	52*
CC(C)c1nnc(C2CCN(CC(=O)N3CCc4ccccc43)CC2)o1	1	1	7	8
O=C(c1cscn1)N1C2CCC1CC(c1ccc(F)cc1)C2 (configuration not stated)	0	0	8	5
Cc1ccc(Nc2c(-c3ccccc3)c(=O)c2=O)cc1F	0	-2	10	35*
CCOC(=O)c1csc2c1CCC/C2=N/OC(C)=O	1	-1	5	36*
CC(=O)N1NC(=S)N(C(C)=O)C1c1ccc(Cl)cc1Cl (configuration not stated)	0	-1	9	4
COc1ccc(S(=O)(=O)NC23CC4CC(C2)CC(C(=O)O)(C4)C3)cc1	0	0	5	1
CCn1c(=C2C(=O)NC(=O)NC2=O)c2cccc3cccc1c32	-1	-1	61*	15
COc1ccc2cc(-c3nc(-c4ccccc4)no3)c(=O)oc2c1	0	0	4	59*
COc1ccc(-c2cnc(NC3CC3)nc2)cc1	0	-8	10	38*
COC(=O)c1cn(C(=O)c2cc(OC)cc(OC)c2)nc1N	1	-1	17	-6
COc1cc(NC(=O)CN2CCN(CC(=O)Nc3ccccc3Cl)CC2)cc(OC)c1	0	1	-1	7
Cc1c(-c2ccc(-c3ccccc3)cc2)[n+](CC(=O)c2ccccc2)c2ccccn12	0	1	7	56*
COc1ccc(CN2CCN(C3CCCC3)CC2)cc1OC	0	-1	47	9
O=C(CSc1nc(-c2ccccc2)cc(-c2ccccc2)n1)Nc1nc(-c2ccc(Br)cc2)cs1	0	1	12	5
COc1cc(/C=N/NC(=O)CCC(=O)N/N=C/c2ccc(O)c(OC)c2)ccc1O	0	2	-2	9
Cc1cccc(NC(c2cccc(F)c2)c2ccc3cccnc3c2O)n1 (configuration not stated)	0	-1	5	40*
C/C(=N/NC(=O)c1ccc(O)cc1)c1cccs1	0	0	18	-29
CCOC(=O)c1c(NC(=O)c2ccc(C)cc2)sc(C(=O)Nc2ccccc2)c1C	1	1	-4	-7
CSc1cccc(C(=O)Nc2nnc(-c3ccccc3Cl)o2)c1	0	0	-2	0
COc1ccc(C(NC(=O)Cc2ccccc2)c2ccc3cccnc3c2O)cc1OC (configuration not stated)	-2	1	24	90*
SMILES	FBW7 act	GPR151 activ	MITF inh	TEAD-YAP inh
Cc1ccc(C(=O)Nc2nnc(SCC(=O)NCC3CCCO3)s2)cc1 (configuration not stated)	0	0	-1	42*
Oc1c(CN2CCOCC2)cc(Cl)c2cccnc12	0	-1	64*	50*
COc1cc(OC)cc(-c2cc3nc(C)c(CCC(=O)NCc4ccccc4)c(C)n3n2)c1	0	-1	-7	39*
Oc1ccc(CCNc2nc(Nc3ccc(-n4ccnc4)cc3)nc3c2ncn3-c2ccccc2)cc1	0	0	3	16
COCc1cc(C)c2c(N)c(C(=O)c3ccc(C)cc3C)sc2n1	3.7*	2	-28	-5
CCOc1ccc(NC(=O)COc2c(C)ccc(C)c2C)cc1	0	1	4	41*
COC(CN(C)c1ccc(-c2ccc(C(C)=O)s2)cn1)OC	-1	2	13	30
Cc1ccc(S(=O)(=O)N2CCN(C3CCCCC3)CC2)cc1	0	1	30	-7
CSCc1ccc(C(=O)NC2CCCCCC2)cc1	0	-6	-4	47*
CC(=O)c1cn(CC(=O)Nc2ccc(C)cc2C)c2ccccc12	0	0	2	40*
COc1ccc(-n2ncc3c(Nc4ccc(Cl)c(Cl)c4)ncnc32)cc1	0	-1	8	23
Cc1nn(-c2ccc(N3CCN(C(=O)CCc4ccccc4)CC3)nn2)c(C)c1C	0	1	-7	-7
O=C(N[C@H]1C[C@H]2C(=O)N[C@H](CO)C(=O)N2C1)c1ccccc1Cl	1	-2	-15	-10
O=C(COC(=O)c1cccs1)NCCc1ccccc1	0	0	8	-1
CC(C)NC(NC(=O)c1cccs1)C(Cl)(Cl)Cl (configuration not stated)	0	-1	13	6
Cc1nc2cccc(C(=O)NCC(C)C)c2o1	0	-1	4	-2
CCOc1ccc(NC(=O)CSc2nc3ccc(N)cc3s2)cc1	0	0	6	-41
CCC(C)n1c(SCc2ccccc2C)nc2ccsc2c1=O (configuration not stated)	0	1	-24	47*
COc1cc(C2C=C(c3ccccc3)Nc3ncnn32)cc(OC)c1OC (configuration not stated)	0	0	11	61*
Cc1ccc(N2CCSC2c2cccs2)cc1 (configuration not stated)	0	1	-7	12
CC1(c2ccc(Cl)cc2)CC(C)(C)N(C(=O)CSC2=NCCS2)c2ccccc21 (configuration not stated)	0	1	12	16
COC(=O)c1cc(Nc2nc(-c3cc(OC)c(OC)c(OC)c3)nc3ccccc23)cc(C(=O)OC)c1	1	1	12	-10
COc1ccc(C[n+]2cc(-c3ccc(Cl)cc3)n3ccccc32)cc1	0	0	-13	-33
COc1ccccc1NC(=O)Cn1cnc2sc(C(=O)Nc3ccc(F)cc3F)c(C)c2c1=O	0	-1	2	4
CCCCCOC(=O)C1=C(C)NC2=C(C(=O)CC(C)(C)C2)C1c1cccc(Cl)c1 (configuration not stated)	0	1	-15	-3
SMILES	FBW7 act	GPR151 activ	MITF inh	TEAD-YAP inh
Cc1ccc2nc(-c3ccccc3)[nH]c2c1	0	-11	-1	51*
Cc1cc(NC(=O)Cn2nc(C(=O)N3CCOCC3)cc2C)c2ccccc2n1	0	-1	-20	-8
Cn1c(=O)[nH]c(=O)c2c1nc(N(CCO)CCO)n2Cc1ccc(F)cc1	0	0	2	-12
Cc1nc2ccccn2c1C(=O)N1CCN(c2cccc(C(F)(F)F)c2)CC1	0	5	3	58*
NC(=O)CSc1nc2sc3c(c2c(=O)n1-c1cccc2ccccc12)CCCC3	0	0	2	38*
CC(C)n1cnc2c(NCc3ccccc3)nc(-c3ccc(C(=O)NC4CC4)cc3)nc21	0	0	-9	-17
CC(C)C(=O)/C(=C/c1ccc(Cl)cc1Cl)n1cncn1	0	1	8	73*
N#Cc1cc2c(nc1SCC(=O)Nc1ccc(S(=O)(=O)Nc3nccs3)cc1)CCCC2	0	0	6	-2
CCOC(=O)c1ccc(NC2c3ncccc3C(=O)N2Cc2ccco2)cc1 (configuration not stated)	0	0	19	-3

From PubChem BioAssay
